According to PubChem BioAssay (NCATS):
Results filed as inconclusive are left out. Calls of active or inactive are those of the source. Unless noted, calls come from the whole dose curve; as a rule, active = well fitted curve in the direction sought with a large enough effect; inconclusive = small, poorly fitted or top-dose-only effect, or another doubt; inactive = no such curve, though single readings can be large; an effect the other way counts as inactive or inconclusive.

Assays:
[1] = Cell Viability - BJ (AID 421; calls by dose curve;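 note: potency is the fitted concentration of half-maximal effect; cells exposed to compound for 40 hours at 37 °C before readout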); conditions: BJ fibroblast viability, qHTS
Outline: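 Cytotoxicity as drop in intracellular ATP (CellTiter-Glo, 20 min RT) after 40 hr compound exposure of BJ fibroblasts at 37 °C. Titrations scaled between DMSO and 100 uM tamoxifen, Hill-fitted for AC50.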

[2] = Cell Viability - Jurkat (AID 426;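 active = dose-dependent loss of cell ATP signal giving a full or clear fitted curve, ranked by lower potency value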;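 note: potency is the fitted concentration of half-maximal effect; cells exposed to compound for 40 hours at 37 °C before ATP read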); conditions: qHTS
Outline: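 Luminescent ATP read-out (CellTiter-Glo, 20 min at room temperature) after 40 hr compound exposure at 37 °C of Jurkat E6-1 cells, 5000/well. Decreased ATP taken as cytotoxicity; AC50 from standard Hill equation.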

[3] = Cell Viability - Hek293 (AID 427;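 active = compounds whose dose-response curve shows a full or clear partial loss of cell viability, called from curve shape rather than a numeric limit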;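 note: potency is the fitted concentration of half-maximal effect; cells exposed to compound for 40 hours at 37 °C before reading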); conditions: qHTS
Outline: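 Luminescent ATP content (CellTiter-Glo, 20 min at room temperature) was measured after a 40 hr, 37 °C compound exposure of HEK293 cells. AC50 values came from Hill-equation fits of qHTS concentration-response data normalized to DMSO and 100 uM tamoxifen.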

[4] = Cell Viability - HepG2 (AID 433; calls by dose curve;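 note: potency is the fitted concentration of half-maximal effect; cells exposed to compound for 40 hours; potency for ATP loss meaning cytotoxicity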); conditions: qHTS
Outline: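 ATP luminescence (CellTiter-Glo) after 40 h compound exposure, 37 °C, HepG2, 1500 cells/well, complete medium. Normalized: DMSO = basal, 100 uM tamoxifen = 100% inhibition. AC50 via standard Hill equation.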

[5] = Cell Viability - MRC5 (AID 434; calls by dose curve;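 note: potency is the fitted concentration of half-maximal effect; cells exposed to compound for 40 hours at 37 °C; potency reflects cytotoxicity seen as loss of intracellular ATP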); conditions: MRC5 lung fibroblast viability, qHTS
Outline: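 ATP luminescence read-out (CellTiter-Glo, 20 min RT) after 40 hr, 37 °C compound exposure of 1500 MRC5 cells/well. Data normalized to DMSO (basal) and 100 uM tamoxifen (100% inhibition); AC50 from standard Hill equation.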

[6] = Cell Viability - SK-N-SH (AID 435; calls by dose curve; note: potency is the fitted concentration of half-maximal effect); conditions: SK-N-SH neuroblastoma cell viability qHTS
Outline: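 CellTiter-Glo ATP luminescence, 20 min RT read; cells pre-plated 5 hr, compound 40 hr at 37 °C, 1500 cells/well, complete medium. Normalized DMSO = 0, 100 uM tamoxifen = 100% inhibition; Hill-fit AC50.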

[7] = molecular target: Mitogen-activated protein kinase 10 (Mus musculus) (UniProt Q61831); test: JNK3 AlphaScreen Assay (AID 530; active = well fitted curve in either direction with a large enough effect, not every such curve was filed as active;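 note: kinase came from lysate of stimulated human HepG2 cells; signal reports phosphorylation of biotinylated GST-cJun 1-79 at Ser73 with 10 µM ATP; % is set by controls: 0 for no effect and ±100 for the full control effect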); conditions: JNK3 lysate, c-Jun phosphorylation; series mostly up to 57.1 µM
Outline: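 HepG2 lysate (IL-1b/TNFa pre-activated) + biotin-GST-cJun 1-79 + anti-pSer73 cJun; cpd titration, 15 min RT; ATP 10 uM start; Tris pH 7.6, MgCl2, DTT, vanadate; beads in EDTA buffer; AlphaScreen.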

[8] = Cell Viability - N2a (AID 540); conditions: N2a mouse neuroblastoma cell viability; activity change, negative = cytotoxicity: at 92.2 µM (top of the series);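 note: plate controls were DMSO alone for no effect and tamoxifen control for full effect; nearly all actives have a fitted effect of over 45% in size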
Outline: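 N2a mouse neuroblastoma, 1500 cells/well, 5 hr settle; compound 40 hr, 37 °C; CellTiter-Glo 20 min RT; luminescence; Hill-fit AC50.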

[9] = Cell Viability - NIH 3T3 (AID 541); conditions: NIH 3T3 cell viability, qHTS; activity change, negative = cytotoxicity: at 92.2 µM (top of the series);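 note: cells exposed to compound for 40 hours; plate controls were DMSO alone for no effect and tamoxifen positive control for full effect; nearly all actives have a fitted effect of over 25% in size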
Outline: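 qHTS format; 40 hr compound exposure, 37 °C; CellTiter-Glo luminescence (cellular ATP) read-out after 20 min at RT. Decrease in ATP = cytotoxicity; AC50 from standard Hill fit.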

[10] = Cell Viability - HUV-EC-C (AID 542); conditions: HUV-EC-C endothelial cell viability, qHTS; series mostly up to 92.2 µM;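 note: cells exposed to compound for 40 hours; % is set by controls: 0 for no effect and ±100 for the full control effect; nearly all actives have a fitted effect of over 35% in size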
Outline: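 Luminescent ATP read-out (CellTiter-Glo, 20 min room temperature) after 40 hr compound treatment of HUV-EC-C cells at 37 °C. Concentration-response data fitted with the standard Hill equation to give AC50; tamoxifen and doxorubicin served as positive controls.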

[11] = Cell Viability - H-4-II-E (AID 543); conditions: H-4-II-E rat hepatoma viability; series mostly up to 92.2 µM;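 note: cells exposed to compound for 40 hours; % is set by controls: 0 for no effect and ±100 for the full control effect; nearly all actives have a fitted effect of over 35% in size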
Outline: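 qHTS, rat hepatoma H-4-II-E, 1500 cells/well; 40 hr compound exposure, 37 °C; CellTiter-Glo ATP luminescence after 20 min RT; AC50 by standard Hill fit.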

[12] = Cell Viability - SH-SY5Y (AID 544); conditions: SH-SY5Y neuroblastoma cell viability; viability change, negative = cytotoxic: at 92.2 µM (top of the series);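 note: cells exposed to compound for 40 hours; nearly all actives have a fitted effect of over 55% in size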
Outline: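 SH-SY5Y, 1500 cells/well, 5 hr pre-incubation 37 °C; cpd 40 hr 37 °C; CellTiter-Glo 20 min RT; luminescence (ATP) read. qHTS concentration-response, Hill fit → AC50. Tamoxifen, doxorubicin as positive controls.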

[13] = Cell Viability - Renal Proximal Tubule (AID 545); conditions: renal proximal tubule cells viability, primary cells of rat origin; series mostly up to 91.7 µM;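 note: cells exposed to compound for 40 hours; nearly all actives have a fitted effect of over 40% in size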
Outline: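 Rat kidney proximal tubule cells, freshly isolated; 1000 cells/well, 5 hr settle, compound 40 hr 37 °C. CellTiter-Glo 20 min RT, luminescence read. AC50 by standard Hill fit.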

[14] = Cell Viability - Mesenchymal (AID 546); conditions: mesenchymal cells viability, qHTS; series mostly up to 91.7 µM;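 note: cells exposed to compound for 40 hours before reading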
Outline: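 Human renal mesenchymal cells (glomerulus-derived), 1000 cells/well, 5 hr 37 °C pre-incubation; compound 40 hr, 37 °C; CellTiter-Glo, 20 min RT; luminescence; AC50 via Hill equation.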

[15] = Cellular Toxicity (caspase-3) HepG2 (AID 654); conditions: HepG2 caspase-3 activation, luminescence; series mostly up to 92.2 µM;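 note: cells exposed to compound for 16 hours before reading; 0% = DMSO alone and 100% = caspase signal from 100 µM tamoxifen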
Outline: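 Luminescent Caspase-Glo 3/7 readout after 16 hr compound exposure of human hepatocellular carcinoma HepG2 cells at 37 °C; qHTS concentration-response, normalized DMSO = 0%, 100 uM tamoxifen = 100%; AC50 by standard Hill equation.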

[16] = Cellular Toxicity (caspase-3) HUV-EC-C (AID 656); conditions: HUV-EC-C cells, caspase-3 activation (apoptosis), vehicle = 0, 100 µM tamoxifen = 100%; series mostly up to 92.2 µM
Outline: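 Luminescent caspase-3/7 activation (aminoluciferin substrate cleavage) in HUV-EC-C cells after 16 hr compound exposure, 37°C. Signal normalized to DMSO basal and 100 uM tamoxifen as 100%; AC50 from concentration-response fitted with the Hill equation.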

[17] = Cellular Toxicity (caspase-3) SHSY5Y (AID 657); conditions: SH-SY5Y caspase-3 activation, DMSO zero, 10 µM staurosporine = 100%; series mostly up to 91.7 µM;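 note: cells exposed to compound for 16 hours at 37 °C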
Outline: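 Luminescent caspase-3/7 readout (aminoluciferin release) in SH-SY5Y cells after 16 h compound exposure in complete medium. Activity scaled between DMSO basal and 10 uM staurosporine as 100%; concentration-response fitted to Hill equation for AC50.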

[18] = Cellular Toxicity (caspase-3) BJ (AID 658); conditions: BJ fibroblasts, luminescence, normalized: DMSO 0%, staurosporine 100%; series mostly up to 91.7 µM;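 note: cells exposed to compound for 16 hours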
Outline: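 qHTS, BJ fibroblasts, 1000 cells/well; 5 hr preincubation, 16 hr compound, 37 °C; Caspase-Glo 3/7 reagent, 1 hr RT; luminescence. DMSO = 0%, 10 uM staurosporine = 100%. Hill-equation AC50.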

[19] = Cellular Toxicity (caspase-3) MRC-5 (AID 659); conditions: MRC-5 cells, luminescence, normalized: DMSO 0%, 10 µM staurosporine 100%; series mostly up to 91.7 µM;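 note: cells exposed to compound for 16 h at 37 °C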
Outline: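 MRC-5 fibroblasts, 1500/well; 16 h cpd, 37 °C; Caspase-Glo 3/7, 1 h RT; lumi read. Norm: DMSO = 0%, 10 uM staurosporine = 100%. Hill-fit AC50 from qHTS conc-response.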

[20] = Cellular Toxicity (caspase-3) Jurkat (AID 655); conditions: Jurkat caspase-3 activation, luminescence; caspase-3 activation: at 92.2 µM (top of the series), DMSO = 0%, tamoxifen = 100%;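 note: cells exposed to compound for 16 h at 37 °C before reading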
Outline: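 Luminescent caspase-3/7 readout (aminoluciferin substrate cleavage) in human T-cell leukemia Jurkat cells after 16 hr compound exposure. Concentration-response normalized to DMSO and 100 uM tamoxifen; AC50 by standard Hill equation.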

CC(C)(C)c1ccc(OCC2CO2)cc1 (stereo not drawn)
inactive: Potency [1] > 92 µM | Potency [2] > 92 µM | Potency [3] > 92 µM | Potency [4] > 92 µM | Potency [5] > 92 µM | Potency [6] > 92 µM | outcome [7] | activity change, negative = cytotoxicity [8] -14.9% | Potency [9] | Potency [10] | Potency [11] | Potency [12] | Potency [13] | Potency [14] | Potency [15] | outcome [16] | outcome [17] | outcome [18] | outcome [19]

NC(=O)NC(N)=O
inactive: Potency [1] > 92 µM | Potency [2] > 92 µM | Potency [3] > 92 µM | Potency [4] > 92 µM | Potency [5] > 92 µM | Potency [6] > 92 µM | outcome [7] | activity change, negative = cytotoxicity [8] -8.97% | Potency [9] | Potency [10] | Potency [11] | Potency [12] | Potency [13] | Potency [14] | caspase-3 activation [20] 0.487% | outcome [16] | outcome [17] | outcome [18] | outcome [19]

CCC(O)C(C)(C)C (stereo not drawn)
inactive: Potency [1] > 92 µM | Potency [2] > 92 µM | Potency [3] > 92 µM | Potency [4] > 92 µM | Potency [5] > 92 µM | Potency [6] > 92 µM | outcome [7] | activity change, negative = cytotoxicity [8] 5.57% | Potency [9] | Potency [10] | Potency [11] | Potency [12] | Potency [13] | Potency [14] | Potency [15] | outcome [16] | outcome [17] | outcome [18] | outcome [19]

O=C(O)/C=C/C(=O)O
inactive: Potency [1] > 92 µM | Potency [2] > 92 µM | Potency [3] > 92 µM | Potency [4] > 92 µM | Potency [5] > 92 µM | Potency [6] > 92 µM | outcome [7] | activity change, negative = cytotoxicity [8] 4.39% | Potency [9] | Potency [10] | Potency [11] | Potency [12] | Potency [13] | Potency [14] | outcome [16] | outcome [17] | outcome [18]

CC(C)(C)OC=O
inactive: Potency [1] > 92 µM | Potency [2] > 92 µM | Potency [3] > 92 µM | Potency [4] > 92 µM | Potency [5] > 92 µM | Potency [6] > 92 µM | outcome [7] | activity change, negative = cytotoxicity [8] -8.52% | Potency [9] | Potency [10] | Potency [11] | Potency [12] | Potency [13] | Potency [14] | caspase-3 activation [20] -1.27% | outcome [16] | outcome [17] | outcome [18] | outcome [19]
